Results as given in PubChem BioAssay (EPA / NIEHS).
Inconclusive results are not listed. Activity calls are given as the source filed them. Rule for the calls, unless noted: active = hit-call score of the fitted dose curve at least 0.9, where 1 is the maximum; inactive = score below 0.9.

Tests used:
[1] = CCTE_Shafer_MEA_dev_firing_rate_mean: CCTE's Neural Network Formation Assay for Mean Firing Rate, Shafer Lab (AID 2284031);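 note: curve fitted for loss of firing so AC50 reflects decreased mean firing rate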
Outline: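 Steps: seed rat cortical cells (1.5 x 10^5/well) with laminin on PEI-coated MEA; dose day 0; record DIV 5/7/9/12, full media and compound exchange after DIV 5 and 9 recordings; compute well-mean firing rate AUC.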

[2] = CCTE_Shafer_MEA_dev_per_burst_spike_percent: CCTE's Neural Network Formation Assay for Percent of Spikes in a Burst, Shafer Lab (AID 2284032);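 note: fitted as a decrease in burst spike percentage below DMSO baseline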
Outline: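 Value is trapezoidal AUC over recordings on days 5, 7, 9 and 12 of the well-mean fraction of spikes falling in single-electrode bursts; rat cortical cultures exposed continuously from plating, treatment renewed DIV 5 and 9, fitted downward against DMSO.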

[3] = CCTE_Shafer_MEA_dev_active_electrodes_number: CCTE's Neural Network Formation Assay for Number of Active Electrodes, Shafer Lab (AID 2284040; active = hit-call score of the fitted dose curve at least 0.9, where 1 is the maximum;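 note: potency for loss of active electrodes versus DMSO so lower counts are hits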)
Outline: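 Counts electrodes per well firing at least 5 spikes/min, recorded on days 5, 7, 9 and 12 in rat cortical cultures dosed continuously from plating (treatment refreshed DIV 5, 9). Value is the area under the curve over recordings, fitted downward relative to DMSO.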

[4] = CCTE_Shafer_MEA_dev_burst_rate: CCTE's Neural Network Formation Assay for Burst Rate, Shafer Lab (AID 2284042)
Outline: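 Rat primary cortical cultures on PEI/laminin MEA; compound from plating, re-dosed at DIV 5, 9 media change. Single-electrode bursts/recording length, well mean of active electrodes; AUC over DIV 5–12 recordings; loss-of-signal vs DMSO.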

[5] = CCTE_Shafer_MEA_dev_bursting_electrodes_number: CCTE's Neural Network Formation Assay for Number of Bursting Electrodes, Shafer Lab (AID 2284043; active = hit-call score of the fitted dose curve at least 0.9, where 1 is the maximum;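 note: potency is for loss of bursting electrodes relative to DMSO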)
Outline: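 Number of electrodes reaching ≥1 burst every 2 min was recorded at DIV 5, 7, 9 and 12 and collapsed as trapezoidal area under the curve. Cultures were rat cortical neurons on MEA plates, dosed continuously from plating with medium and treatment refreshed on DIV 5 and 9.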

[6] = CCTE_Shafer_MEA_dev_per_burst_interspike_interval: CCTE's Neural Network Formation Assay for Burst Interspike Interval, Shafer Lab (AID 2284044);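 note: potency for a decrease of within-burst interspike interval below DMSO level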
Outline: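 Spontaneous activity of maturing rat cortical networks is recorded on DIV 5, 7, 9 and 12 under chronic compound exposure beginning at plating. Endpoint: burst interspike interval well-mean, collapsed into trapezoidal AUC and fitted in the negative direction relative to DMSO.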

[7] = CCTE_Shafer_MEA_dev_burst_duration_mean: CCTE's Neural Network Formation Assay for Mean Burst Duration, Shafer Lab (AID 2284045)
Outline: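 Mean single-electrode burst duration (first to last spike), averaged over bursting electrodes per well, then integrated as area-under-curve across recordings at days 5, 7, 9 and 12. Rat cortical cultures on MEAs, compound present from plating, refreshed at feeds.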

[8] = CCTE_Shafer_MEA_dev_interburst_interval_mean: CCTE's Neural Network Formation Assay for Mean Interburst Interval, Shafer Lab (AID 2284046);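 note: well-mean interburst interval of bursting electrodes as AUC over four recording days; curve fitted for decrease in interburst interval relative to DMSO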
Outline: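 Rat cortical neurons, 1.5 x 10^5 cells/well, 48-well MEA; compound from day 0 through DIV 12, media and treatment renewed DIV 5/9. Recordings DIV 5, 7, 9, 12; well-mean interburst interval → trapezoidal AUC, loss direction vs DMSO.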

[9] = CCTE_Shafer_MEA_dev_inter_network_spike_interval_mean: CCTE's Neural Network Formation Assay for Mean Inter-network Spike Interval, Shafer Lab (AID 2284047)
Outline: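 Primary rat cortical neurons on PEI-coated 48-well MEAs (16 electrodes/well) were exposed from plating day 0 to DIV 12, with dosing renewed at DIV 5 and 9. Recordings at DIV 5, 7, 9, 12 were collapsed by trapezoidal AUC, loss-of-signal fit vs DMSO.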

[10] = CCTE_Shafer_MEA_dev_network_spike_peak: CCTE's Neural Network Formation Assay for Mean Number of Electrodes in Network Spike, Shafer Lab (AID 2284049);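 note: fitted for loss of signal meaning fewer electrodes in network spikes than DMSO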
Outline: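 Rat cortical primary culture, 1.5 x 10^5 cells/well, 48-well MEA (16 electrodes/well). Dosing day 0 through DIV 12, full media/compound exchange DIV 5, 9. AxIS adaptive spike detection; AUC over days 5/7/9/12; loss-of-signal vs DMSO.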

[11] = CCTE_Shafer_MEA_dev_spike_duration_mean: CCTE's Neural Network Formation Assay for Mean Spike Duration, Shafer Lab (AID 2284051);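 note: mean network spike duration pooled as area under curve over DIV 5 to 12 recordings; potency for a decrease in mean network spike duration versus DMSO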
Outline: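 Rat cortical primary cultures, 48-well MEA (16 electrodes/well); compound from plating, renewed DIV 5, 9. Network spike duration (AxIS adaptive detector) recorded DIV 5/7/9/12, combined as trapezoidal AUC; loss direction vs DMSO.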

[12] = CCTE_Shafer_MEA_dev_network_spike_duration_std: CCTE's Neural Network Formation Assay for Standard Deviation of Network Spike Duration, Shafer Lab (AID 2284052);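 note: hits are decreases in network spike duration SD versus DMSO vehicle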
Outline: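 Rat cortical cultures, 1.5 x 10^5 cells/well, exposed continuously from plating to DIV 12 with media/compound renewal at DIV 5, 9. Spontaneous activity recorded DIV 5/7/9/12, AxIS adaptive spike detector; AUC across days; negative direction vs DMSO.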

[13] = CCTE_Shafer_MEA_dev_per_network_spike_spike_number_mean: CCTE's Neural Network Formation Assay for Mean Number of Spikes in a Network Spike, Shafer Lab (AID 2284053);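 note: fitted as decrease in spikes per network spike relative to DMSO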
Outline: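 Rat cortical primary cultures on 48-well MEA; compound from day 0, re-dosed with full media change DIV 5, 9. Recorded DIV 5, 7, 9, 12; spikes in 0.05 s window at network-spike peak ÷ total network spikes; AUC; loss vs DMSO.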

[14] = CCTE_Shafer_MEA_dev_per_network_spike_spike_percent: CCTE's Neural Network Formation Assay for Percent of Spikes in a Network Spike, Shafer Lab (AID 2284054)
Outline: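 Metric: fraction of spikes falling in a 0.05 s window at network-spike peaks. Recordings were made on days 5, 7, 9 and 12 and collapsed by trapezoidal AUC. Cultures were rat cortical neurons on MEA plates, dosed continuously from plating, re-dosed at media changes.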

[15] = CCTE_Shafer_MEA_dev_LDH: CCTE's Lactate Dehydrogenase Assay for Cytotoxicity in the Neural Network Formation Assay, Shafer Lab (AID 2284068; active = hit-call score of the fitted dose curve at least 0.9, where 1 is the maximum;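 note: exposure for twelve days from plating with re-dosing on DIV 5 and 9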)
Outline: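 Rat cortical primary neurons, MEA culture; dosing day 0–12, full medium plus compound exchange DIV 5, 9. Read-out: LDH enzyme activity, spectrophotometric. DMSO = negative control/baseline; signal loss → cytotoxicity.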

[16] = CCTE_Shafer_MEA_dev_AB: CCTE's Alamar Blue Assay for Cytotoxicity in the Neural Network Formation Assay, Shafer Lab (AID 2284083; active = hit-call score of the fitted dose curve at least 0.9, where 1 is the maximum;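 note: resazurin reduction fluorescence as viability of cultured neurons; twelve days of exposure from plating with re-dosing on DIV 5 and 9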)
Outline: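 Rat cortical primary cultures, 1.5 x 10^5 cells/well on MEA; continuous compound exposure over 12 days of network development, re-dosed with full medium change DIV 5 and 9. Alamar Blue fluorescence; loss of signal = cytotoxicity vs DMSO baseline.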

[17] = CCTE_Shafer_MEA_dev_mutual_information_norm: CCTE's Neural Network Formation Assay for Mutual Information Normalization, Shafer Lab (AID 2284091)
Outline: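 Shared information across electrodes, tracked on days 5, 7, 9 and 12 of network development and collapsed as trapezoidal area under the curve. Rat cortical cultures were treated continuously from plating, with treatment renewed at feeds on DIV 5 and 9; DMSO baseline, negative-direction fit.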

[18] = CCTE_Shafer_MEA_dev_correlation_coefficient_mean: CCTE's Neural Network Formation Assay for Mean Correlation Coefficient, Shafer Lab (AID 2284093);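 note: well mean pairwise spike train correlation integrated as AUC over recording days 5 to 12; potency fitted for loss of correlation relative to DMSO vehicle wells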
Outline: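 Rat cortical cultures, 1.5 x 10^5 cells/well, dosed from day 0 for 12 days. Spontaneous spikes recorded DIV 5/7/9/12; electrode-pair correlation coefficients averaged, AUC taken. Fit in loss direction vs DMSO.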

[19] = UKN2_HCS_IMR90_neural_migration: University of Konstanz (UKN) Leist Lab Neural Crest Cell Migration Assay in human induced IMR90 Pluripotent Stem Cells (UKN2) (AID 2284204); conditions: actives raise or lower the signal
Outline: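 High-content imaging of calcein-AM and Hoechst stained cells quantifies migration into a stopper-defined gap after 24 h compound exposure. Neural crest cells from IMR90 iPSC migrated 24 h in EGF/FGF N2-S medium before dosing; DMSO baseline.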

[20] = IUF_NPC1b_proliferation_BrdU_72hr: Leibniz Research Institute for Environmental Medicine (IUF) 72-hour Neural Progenitor Cell Bromodeoxyuridine (BrdU) Proliferation Assay (NPC1b) (AID 2284207)
Outline: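 Human fetal cortex-derived (GW 16-19) neural progenitor spheres, 0.25-0.35 mm, one per well in EGF/FGF proliferation medium, exposed to compound for 72 h at 37C, pH 7.2-7.6. BrdU incorporation over the final 16 h read by luminescence ELISA, relative to DMSO.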

[21] = IUF_NPC1a_proliferation_area_72hr: Leibniz Research Institute for Environmental Medicine (IUF) 72-hour Neural Progenitor Cell Proliferation Area Assay (NPC1a) (AID 2284208)
Outline: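 Measured in 3D suspension: each well held one primary hNPC sphere grown with EGF and FGF at pH 7.2-7.6. Compound stayed on for 72 h, then area was imaged; spheres lacking growth factors defined reduced proliferation.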

[22] = IUF_NPC1_viability_72hr: Viability Assessment at 72 hours in the Leibniz Research Institute for Environmental Medicine (IUF) Neural Progenitor Cell Proliferation Assay (NPC1) (AID 2284209)
Outline: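 Spheres of primary human neural progenitors were plated singly in proliferation medium and treated for 72 h. Mitochondrial reduction of resazurin was then measured by fluorescence and analysed against DMSO controls.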

[23] = CCTE_Mundy_HCI_Cortical_Synap_Neur_Matur_NeuriteSpotCountPerNeuriteLength: CCTE's Synaptogenesis and Neurite Maturation Assay in rat cortical cells for Neurite Spot Count per Neurite Length, Mundy Lab (AID 2284210)
Outline: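 Synaptophysin spots per unit neurite length, measured by automated imaging of MAP2/synaptophysin/Hoechst-stained neurons. Cultures from rat cortex received chemical at DIV 7 with media change through DIV 12; glial growth arrested by AraC at DIV 5; DMSO baseline.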

[24] = CCTE_Mundy_HCI_Cortical_Synap_Neur_Matur_BPCount: CCTE's Synaptogenesis and Neurite Maturation Assay in rat cortical cells for Branch Point Count, Mundy Lab (AID 2284211)
Outline: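 HCI read-out of branch points from MAP2/synaptophysin/Hoechst immunofluorescence; rat cortical cultures, AraC DIV 5, dosing DIV 7, fixed DIV 12; fit in positive direction vs DMSO baseline.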

[25] = CCTE_Mundy_HCI_Cortical_NOG_NeuriteCount: CCTE's Neurite Outgrowth Assay in rat cortical cells for Neurite Count, Mundy Lab (AID 2284212);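 note: cells fixed about two days after chemical exposure began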
Outline: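 Rat cortical primary cells; compound added 2 h post-plating, 1/10 dilution of working solution. Anti-betaIII-tubulin/AF488 ICC; ArrayScan neurite count vs DMSO.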

[26] = CCTE_Mundy_HCI_Cortical_NOG_NeuriteLength: CCTE's Neurite Outgrowth Assay in rat cortical cells for Neurite Length, Mundy Lab (AID 2284213);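 note: neurites imaged about 48 to 50 h after chemical exposure began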
Outline: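 First, rat primary cortical cells were plated and, 2 h later, given test chemical as a 1/10 dilution. Finally, βIII-tubulin immunostaining enabled automated imaging of neurite length.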

[27] = CCTE_Mundy_HCI_Cortical_Synap_Neur_Matur_NeuriteLength: CCTE's Synaptogenesis and Neurite Maturation Assay in rat cortical cells for Neurite Length, Mundy Lab (AID 2284214)
Outline: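 Cultures of rat primary cortical cells received chemical at DIV 7 and were fixed at DIV 12, after glial arrest with AraC at DIV 5. Neurite length was measured by automated imaging of MAP2 immunofluorescence.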

Measured: AC50

Cn1nc(C(F)(F)F)c(CS(=O)(=O)C2=NOC(C)(C)C2)c1OC(F)F
active: [1] 91.6 µM | [2] 80.9 µM | [3] 73.6 µM | [5] 87.5 µM | [6] 26.3 µM | [10] 50 µM | [11] 31.2 µM | [13] 50 µM | [15] 80.6 µM | [16] 68.9 µM | [18] 32.7 µM | [21] 22.1 µM | [24] 15.1 µM | [25] 84.9 µM | [26] 66.8 µM | [27] 28 µM
inactive: [4] | [7] | [8] | [9] | [12] | [14] | [17] | [19] | [20] | [22] | [23]
